The text below walks through data of publication PMC7862700, “An all-to-all approach to the identification of sequence-specific readers for epigenetic DNA modifications on cytosine”.

Holding throughout (assay): DAPPL (digital affinity profiling via proximity ligation, sequencing); 10 mM Tris-HCl pH 7.5, 50 mM NaCl, 1 mM DTT, 4% glycerol, room temperature, 30 min; GST-TFs on glutathione beads, 16-mer random dsDNA library, 0.1% formaldehyde crosslink after washing; high values mean tight binding
Holding throughout (details): protein: recombinant; tags: N-terminal GST; dsDNA, one strand shown

The target in one assay is T1, ERF (Homo sapiens, UniProt P50548 1-548).
T1 sequence: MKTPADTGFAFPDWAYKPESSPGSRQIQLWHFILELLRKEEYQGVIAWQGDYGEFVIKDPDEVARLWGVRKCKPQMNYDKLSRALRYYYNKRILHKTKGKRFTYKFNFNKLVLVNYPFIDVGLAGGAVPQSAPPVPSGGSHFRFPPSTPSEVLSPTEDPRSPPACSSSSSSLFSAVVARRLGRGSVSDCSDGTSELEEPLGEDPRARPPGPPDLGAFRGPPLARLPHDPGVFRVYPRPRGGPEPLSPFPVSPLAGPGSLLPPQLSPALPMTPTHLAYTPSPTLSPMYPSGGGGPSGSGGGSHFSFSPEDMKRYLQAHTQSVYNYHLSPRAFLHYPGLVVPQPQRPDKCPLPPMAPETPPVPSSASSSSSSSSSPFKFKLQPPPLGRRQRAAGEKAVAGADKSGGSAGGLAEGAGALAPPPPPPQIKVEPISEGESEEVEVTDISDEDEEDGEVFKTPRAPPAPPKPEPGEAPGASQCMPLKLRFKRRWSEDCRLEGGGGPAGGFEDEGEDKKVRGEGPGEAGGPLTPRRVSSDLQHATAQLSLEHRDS
In a few lines:
(§1)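 Human transcription factors carrying a GST fusion were produced in yeast, bound to glutathione beads, tagged with DNA barcodes and pooled together with a tag-only sample. Each pool was held with 200 nmole of a random double-stranded 16-mer DNA library in Tris/NaCl/DTT/glycerol buffer for 30 min at room temperature, then washed, crosslinked in 0.1% formaldehyde, proximity-ligated with BsaI/T4 ligase (1 h, 37 °C), PCR-amplified and sequenced on an Illumina NextSeq500. Binding signal is the read frequency of each hexamer for a given factor divided by its frequency in the tag-only sample.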

In another assay the target is T2, ETV3L (Homo sapiens, UniProt Q6ZN32 1-361).
T2 sequence: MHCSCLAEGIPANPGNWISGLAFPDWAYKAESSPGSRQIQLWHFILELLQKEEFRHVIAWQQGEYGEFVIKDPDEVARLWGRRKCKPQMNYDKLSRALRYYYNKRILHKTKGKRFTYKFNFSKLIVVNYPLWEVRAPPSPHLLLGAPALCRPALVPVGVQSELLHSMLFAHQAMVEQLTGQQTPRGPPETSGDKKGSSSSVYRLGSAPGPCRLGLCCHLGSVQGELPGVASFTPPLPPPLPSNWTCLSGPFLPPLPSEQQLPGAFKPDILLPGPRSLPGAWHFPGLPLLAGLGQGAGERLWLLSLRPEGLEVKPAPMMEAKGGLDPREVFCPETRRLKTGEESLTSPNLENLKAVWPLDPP
In a few lines:
as §1

Another assay deals with T3, ETS2 (Homo sapiens, UniProt P15036 1-469).
T3 sequence: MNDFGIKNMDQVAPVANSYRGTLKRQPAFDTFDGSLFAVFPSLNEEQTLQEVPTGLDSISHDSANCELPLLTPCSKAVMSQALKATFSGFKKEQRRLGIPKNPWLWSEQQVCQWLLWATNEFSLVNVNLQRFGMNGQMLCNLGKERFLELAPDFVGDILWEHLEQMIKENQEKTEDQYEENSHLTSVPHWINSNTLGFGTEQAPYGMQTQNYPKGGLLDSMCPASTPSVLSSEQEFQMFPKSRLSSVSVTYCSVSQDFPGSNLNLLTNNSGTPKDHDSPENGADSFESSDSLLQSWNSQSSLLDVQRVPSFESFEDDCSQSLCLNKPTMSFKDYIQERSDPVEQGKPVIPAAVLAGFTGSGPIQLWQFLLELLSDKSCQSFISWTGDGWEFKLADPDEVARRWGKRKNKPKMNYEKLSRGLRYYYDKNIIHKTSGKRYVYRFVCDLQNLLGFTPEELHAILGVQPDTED
In a few lines: as §1

In the next assay the target is T4, SPDEF (Homo sapiens, UniProt O95238 1-335).
T4 sequence: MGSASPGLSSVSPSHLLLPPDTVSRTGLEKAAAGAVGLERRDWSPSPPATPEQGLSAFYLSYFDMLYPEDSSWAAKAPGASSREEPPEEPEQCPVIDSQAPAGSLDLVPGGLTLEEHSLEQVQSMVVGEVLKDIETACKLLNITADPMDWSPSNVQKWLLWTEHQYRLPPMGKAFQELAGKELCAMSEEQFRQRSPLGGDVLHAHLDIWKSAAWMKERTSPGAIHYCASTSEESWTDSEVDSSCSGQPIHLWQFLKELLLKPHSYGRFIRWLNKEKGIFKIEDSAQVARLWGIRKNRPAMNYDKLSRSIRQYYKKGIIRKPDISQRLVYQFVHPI
In a few lines: as §1

In the next assay the target is T5, ETV7 (Homo sapiens, UniProt Q9Y603 1-341).
T5 sequence: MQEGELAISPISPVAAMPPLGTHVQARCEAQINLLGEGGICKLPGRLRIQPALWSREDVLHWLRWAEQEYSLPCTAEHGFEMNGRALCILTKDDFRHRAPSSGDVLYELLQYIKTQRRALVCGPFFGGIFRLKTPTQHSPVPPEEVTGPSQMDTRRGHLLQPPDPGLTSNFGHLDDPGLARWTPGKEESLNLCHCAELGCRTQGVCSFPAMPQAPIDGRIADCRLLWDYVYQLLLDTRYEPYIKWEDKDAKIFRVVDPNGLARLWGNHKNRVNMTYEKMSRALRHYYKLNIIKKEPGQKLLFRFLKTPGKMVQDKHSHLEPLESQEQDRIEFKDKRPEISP
In a few lines:
as §1

In the next assay the target is T6, ELF5 (Homo sapiens, UniProt Q9UKW6-2 1-255).
T6 sequence: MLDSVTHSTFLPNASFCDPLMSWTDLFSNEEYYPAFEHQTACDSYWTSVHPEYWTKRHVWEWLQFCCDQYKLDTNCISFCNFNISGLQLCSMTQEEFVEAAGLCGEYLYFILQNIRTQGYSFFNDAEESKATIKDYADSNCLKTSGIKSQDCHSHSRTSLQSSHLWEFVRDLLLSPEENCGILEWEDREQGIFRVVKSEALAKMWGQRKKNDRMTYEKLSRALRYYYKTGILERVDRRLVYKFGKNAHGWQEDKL
In a few lines: as §1

The next assay addresses T7, ETV3 (Homo sapiens, UniProt P41162-2 1-143).
T7 sequence: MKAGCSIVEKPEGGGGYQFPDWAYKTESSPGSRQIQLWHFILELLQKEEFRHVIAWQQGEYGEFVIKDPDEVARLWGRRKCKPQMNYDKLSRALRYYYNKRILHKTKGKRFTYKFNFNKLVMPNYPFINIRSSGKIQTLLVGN
In a few lines: as §1

The target of the next assay is ETV6 (Homo sapiens, UniProt P41212 1-452). In a few lines: as §1
ETV6, sequence (P41212 whole entry): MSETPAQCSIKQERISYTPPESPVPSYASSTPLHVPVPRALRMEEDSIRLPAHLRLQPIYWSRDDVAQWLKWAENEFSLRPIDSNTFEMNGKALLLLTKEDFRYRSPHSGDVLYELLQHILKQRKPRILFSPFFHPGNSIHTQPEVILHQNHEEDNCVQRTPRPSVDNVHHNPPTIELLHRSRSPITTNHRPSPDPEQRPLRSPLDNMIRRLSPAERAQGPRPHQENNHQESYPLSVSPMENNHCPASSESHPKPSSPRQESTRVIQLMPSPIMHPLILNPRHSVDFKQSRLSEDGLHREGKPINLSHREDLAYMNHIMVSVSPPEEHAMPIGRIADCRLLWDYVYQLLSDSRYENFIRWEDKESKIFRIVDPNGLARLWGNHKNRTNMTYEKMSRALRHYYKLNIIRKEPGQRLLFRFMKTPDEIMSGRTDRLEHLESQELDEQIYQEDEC

Take GATTTG: the binding signal with ERF was 1.12 fold enrichment (6-mer frequency, TF over GST control); with ETV3L it was 1.18 fold enrichment (6-mer frequency, TF over GST control); with ETS2 it was 1.14 fold enrichment (6-mer frequency, TF over GST control); with SPDEF, 1.19 fold enrichment (6-mer frequency, TF over GST control); with ETV7, 1.15 fold enrichment (6-mer frequency, TF over GST control); with ELF5 it was 1.05 fold enrichment (6-mer frequency, TF over GST control). Further, the binding signal is 1.1 fold enrichment (6-mer frequency, TF over GST control) with ETV3 and 1.09 fold enrichment (6-mer frequency, TF over GST control) with ETV6.
In the case of TATTTC, the binding signal with ERF was 1.86 fold enrichment (6-mer frequency, TF over GST control); in the assay with ETV3L, 2.06 fold enrichment (6-mer frequency, TF over GST control); in the assay with ETS2, 2.23 fold enrichment (6-mer frequency, TF over GST control); in the assay with SPDEF it was 2 fold enrichment (6-mer frequency, TF over GST control); in the assay with ETV7, 2.2 fold enrichment (6-mer frequency, TF over GST control); with ELF5, 2.66 fold enrichment (6-mer frequency, TF over GST control). Further, the binding signal is 2.23 fold enrichment (6-mer frequency, TF over GST control) in the assay with ETV3 and 2.54 fold enrichment (6-mer frequency, TF over GST control) in the assay with ETV6.
On to GATGGT, for which the binding signal is 1.22 fold enrichment (6-mer frequency, TF over GST control) with ERF; 1.19 fold enrichment (6-mer frequency, TF over GST control) with ETV3L; 1.13 fold enrichment (6-mer frequency, TF over GST control) with ETS2; 1.04 fold enrichment (6-mer frequency, TF over GST control) with SPDEF; 1.06 fold enrichment (6-mer frequency, TF over GST control) in the assay with ETV7; 1.08 fold enrichment (6-mer frequency, TF over GST control) with ELF5. The binding signal with ETV3 was 1.12 fold enrichment (6-mer frequency, TF over GST control); with ETV6, 1.1 fold enrichment (6-mer frequency, TF over GST control).
Consider CGACGC, for which the binding signal in the assay with ERF is 1.17 fold enrichment (6-mer frequency, TF over GST control); with ETV3L, 1.08 fold enrichment (6-mer frequency, TF over GST control); in the assay with ETS2 it was 1.16 fold enrichment (6-mer frequency, TF over GST control); with SPDEF, 1.04 fold enrichment (6-mer frequency, TF over GST control); in the assay with ETV7, 1.05 fold enrichment (6-mer frequency, TF over GST control); in the assay with ELF5 it was 1.05 fold enrichment (6-mer frequency, TF over GST control). The binding signal is 1 fold enrichment (6-mer frequency, TF over GST control) with ETV3 and 1.09 fold enrichment (6-mer frequency, TF over GST control) with ETV6.
Turning to TGTTCA, the binding signal was 1.32 fold enrichment (6-mer frequency, TF over GST control) in the assay with ERF; 1.23 fold enrichment (6-mer frequency, TF over GST control) with ETV3L; 1.2 fold enrichment (6-mer frequency, TF over GST control) in the assay with ETS2; 1.3 fold enrichment (6-mer frequency, TF over GST control) with SPDEF; 1.25 fold enrichment (6-mer frequency, TF over GST control) in the assay with ETV7; 1.2 fold enrichment (6-mer frequency, TF over GST control) with ELF5. Moreover, the binding signal was 1.25 fold enrichment (6-mer frequency, TF over GST control) with ETV3 and 1.14 fold enrichment (6-mer frequency, TF over GST control) in the assay with ETV6.
In the case of TCTGAC, the binding signal with ERF is 1.21 fold enrichment (6-mer frequency, TF over GST control); with ETV3L, 1.04 fold enrichment (6-mer frequency, TF over GST control); in the assay with ETS2, 1.2 fold enrichment (6-mer frequency, TF over GST control); in the assay with SPDEF, 1.14 fold enrichment (6-mer frequency, TF over GST control); in the assay with ETV7 it was 1.22 fold enrichment (6-mer frequency, TF over GST control); in the assay with ELF5, 1.2 fold enrichment (6-mer frequency, TF over GST control). The binding signal with ETV3 is 1.18 fold enrichment (6-mer frequency, TF over GST control); with ETV6, 1.27 fold enrichment (6-mer frequency, TF over GST control).
Regarding GTAGCA, the binding signal in the assay with ERF is 1.22 fold enrichment (6-mer frequency, TF over GST control); with ETV3L, 1.04 fold enrichment (6-mer frequency, TF over GST control); in the assay with ETS2, 1.02 fold enrichment (6-mer frequency, TF over GST control); in the assay with SPDEF, 1.08 fold enrichment (6-mer frequency, TF over GST control); with ETV7, 1.06 fold enrichment (6-mer frequency, TF over GST control); in the assay with ELF5, 1.1 fold enrichment (6-mer frequency, TF over GST control). In addition, the binding signal with ETV3 is 1.05 fold enrichment (6-mer frequency, TF over GST control); in the assay with ETV6, 1.03 fold enrichment (6-mer frequency, TF over GST control).
Turning to CCAACG, the binding signal with ERF is 1.29 fold enrichment (6-mer frequency, TF over GST control); with ETV3L it was 1.1 fold enrichment (6-mer frequency, TF over GST control); with ETS2, 1.08 fold enrichment (6-mer frequency, TF over GST control); in the assay with SPDEF, 1.13 fold enrichment (6-mer frequency, TF over GST control); with ETV7, 1.13 fold enrichment (6-mer frequency, TF over GST control); in the assay with ELF5, 1.1 fold enrichment (6-mer frequency, TF over GST control). In addition, the binding signal was 1.09 fold enrichment (6-mer frequency, TF over GST control) in the assay with ETV3 and 1.22 fold enrichment (6-mer frequency, TF over GST control) with ETV6.
